TEAD-YAP block: TEAD-YAP interaction inhibition; HEK-TIYL cells, TEAD-Gal4/YAP UAS-luciferase luminescence; inhibition, % at 9.12 µM; 640,000 compounds, 1.4% hits; in the data active means inhibition above about 32%;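 further: 0% = median of test compound wells and 100% = reference inhibitor wells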
MITF inh: blocks human microphthalmia-associated transcription factor; AID 1259374; AlphaScreen MITF homodimerization, bead proximity signal; inhibition, % at 2.6 µM; 650,000 compounds, 0.91% hits; O75030; in the data active means inhibition above about 50%;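 further: 0% = vehicle wells with protein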
FBW7 activator: activators of human E3 ligase FBW7. Q969H0. normalized activity (activation), % at 26.1 µM. AlphaScreen FBW7–phospho-cyclin E peptide binding, activator screen. 650,000 compounds, 0.13% hits; in the data active means normalized activity above about 1.9%;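 further: purified mutant Fbw7 with reduced substrate affinity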
GPR151 activ: activators of human GPR151. Q8TDV0. activation, % at 11.2 µM. AID 1508602. PathHunter beta-arrestin GPR151 cells, luminescence. 650,000 compounds, 1% hits; in the data active means activation above about 4.9%;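 further: 0% = median of compound wells and 100% = cells with positive control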
Target sequence (Q8TDV0 whole entry, looked up): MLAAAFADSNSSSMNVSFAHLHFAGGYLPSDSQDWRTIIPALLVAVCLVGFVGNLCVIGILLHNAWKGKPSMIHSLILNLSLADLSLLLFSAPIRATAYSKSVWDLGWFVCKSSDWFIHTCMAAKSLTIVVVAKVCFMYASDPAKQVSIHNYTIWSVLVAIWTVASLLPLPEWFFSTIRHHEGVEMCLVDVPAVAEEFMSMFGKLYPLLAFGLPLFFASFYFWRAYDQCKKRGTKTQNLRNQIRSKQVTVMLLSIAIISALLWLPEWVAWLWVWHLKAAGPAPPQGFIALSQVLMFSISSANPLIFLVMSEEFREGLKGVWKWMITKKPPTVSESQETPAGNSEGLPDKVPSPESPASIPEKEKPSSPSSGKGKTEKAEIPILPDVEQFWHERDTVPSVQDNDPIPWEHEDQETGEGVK
* = called active by the depositor; . = no result shown. Only some compounds are listed: those with a hit (about 3.4% of all), similar ones and a draw of the others.

SMILES | TEAD-YAP block | MITF inh | FBW7 activator | GPR151 activ
CCCC(=O)NCc1ccc(OC)cc1 | -14.7 | -2.0 | -0.1 | 1.4
N#Cc1cc2cc3c(cc2nc1NCCCNC(=O)Cc1ccccc1)OCO3 | 34.0* | 9.8 | 0.3 | -0.5
COc1ccc(CNC(=O)N2CCC(c3nnc(C(C)C)o3)CC2)cc1OC | 0.0 | -3.5 | 2.5* | -0.2
Cc1ccc(C(=O)N/C(=C\c2ccc(F)cc2)C(=O)Nc2c(C)n(C)n(-c3ccccc3)c2=O)cc1 | 0.7 | 9.5 | 0.0 | -1.9
CCN(CC(=O)Nc1nc2c(s1)C(=O)CC(C)(C)C2)c1ccccc1 | 9.4 | 11.7 | 0.1 | 1.5
c1cc(Nc2ccnc(Nc3ccc(N4CCOCC4)cc3)n2)c2ccncc2c1 | 8.2 | -12.1 | 2.6* | -0.5
Cc1cc(Sc2nc3c(C)cccn3c(=O)c2C=O)ncn1 | -2.1 | -0.7 | 1.9* | 0.2
OCCC1CCCCN1c1ccnc2c(-c3ccccc3F)cnn12 (stereo not given) | 62.6* | -7.5 | -0.4 | -0.3
CSc1nnc(NC(=O)c2ccc(C)cc2)s1 | 76.1* | -0.1 | -0.1 | -5.6
O=C(Nc1ccc(Oc2ccccc2)cc1)c1ccc(F)c(S(=O)(=O)NCCc2ccccc2)c1 | 39.9* | -3.8 | 0.0 | 0.0
CC1=CC2=NC(=O)/C(=C\c3ccc([N+](=O)[O-])o3)C(=N)N2O1 | 4.1 | 65.4* | -0.1 | 0.9
O=c1cc2oc3cc(O)c(O)cc3c(-c3ccc4c(c3)OCO4)c-2cc1O | 18.3 | 113.3* | -1.1 | -1.1
CC(NC(=O)C1CC1)C(c1cccs1)N1CCN(c2ccccc2F)CC1 (stereo not given) | 2.9 | 0.3 | -0.1 | 2.0
CCC(CO)Nc1ccc2ncc(-c3ccc(OC)nc3)n2n1 (stereo not given) | 9.0 | 11.3 | 0.2 | 1.3
CN1C(=O)C(C)(C)c2cc(S(=O)(=O)N3CCC(C(=O)NC4CCCC4)CC3)ccc21 | 5.8 | 9.0 | -0.1 | -0.4
N#Cc1ccsc1NC(=O)COC(=O)C12CC3CC(CC(Br)(C3)C1)C2 | -4.0 | -2.3 | -0.2 | 1.4
CCOCC(=O)Nc1cc(-c2cn3nc(OC)ccc3n2)ccc1F | 67.9* | -9.7 | 0.0 | -5.7
Cc1nc2cc(C(=O)O)ccc2n1CCO | -10.1 | -1.5 | 0.0 | 0.9
CCOc1ccc(NC(=O)CSc2nc3ccccc3c(=O)n2NC(=O)c2ccc(OC)cc2)cc1 | 54.0* | 6.6 | 0.0 | 1.6
CN1CCc2cc3c(cc2[C@H]1[C@@H]1C(=O)Oc2c1ccc1c2OCO1)OCO3 | . | 21.0 | 0.0 | -0.7
CCOC(=O)CSC1=C(C#N)C(c2ccc(C)cc2)CC(=O)N1 (stereo not given) | 1.0 | 8.8 | 0.1 | -0.6
CCOc1ccc2nc(SCC(=O)N(CCc3ccccc3)c3ccccc3[N+](=O)[O-])sc2c1 | -27.1 | 9.2 | 0.1 | 2.1
CC(=O)NCC1CCC2(CCN(Cc3ccc4c(c3)CCCN4C)CC2)O1 (stereo not given) | 54.6* | 7.0 | 0.2 | 0.5
O=C(CN1CCCc2ccccc21)N/N=C/c1ccco1 | 67.7* | -8.3 | 0.0 | -1.9
NS(=O)(=O)c1ccc(N=Cc2c(O)n(Cc3ccco3)c(=O)[nH]c2=O)cc1 | 8.4 | 78.7* | -0.7 | 0.5
SMILES | TEAD-YAP block | MITF inh | FBW7 activator | GPR151 activ
Clc1ccc(Nc2ncnc3sc4c(c23)CCCC4)cc1 | -1.1 | -5.8 | 0.0 | 1.8
COc1ccc(C(=O)n2nc(N)c3cc4ccc(C)cc4nc32)cc1 | -37.2 | 10.5 | 0.1 | -1.8
CC(C)COC(=O)c1ccc2c(c1)C1C=CCC1C(C(=O)O)N2 (stereo not given) | 4.5 | 29.3 | -0.2 | 0.4
Cc1ccc(C(=O)N/N=C/c2c3ccccc3cc3ccccc23)cn1 | 2.7 | 1.7 | 0.3 | 2.0
O=C(NCc1ccccc1)c1ccc(CS(=O)c2ccc(Br)cc2)o1 (stereo not given) | 7.3 | 4.8 | -0.1 | -0.4
Cc1cccc(NC(=O)CSc2nc3cc4c(cc3cc2C#N)OCCO4)c1 | 57.0* | 2.6 | -0.2 | 0.0
CCCC(=O)Nc1c2c(nn1-c1ccc(Cl)cc1)CSC2 | -7.8 | -4.2 | -0.1 | -1.0
CC(C)(C)n1nnnc1C(c1ccccc1Cl)N1CCN(C(=O)c2ccco2)CC1 (stereo not given) | 0.4 | 21.2 | 0.1 | -1.2
Cc1ccc(C(=O)NC(C)Cc2cccs2)c(C)c1 (stereo not given) | 87.5* | 4.0 | 0.1 | -7.3
O=C1C(Cl)=C(NC2CCCCCC2)C(=O)N1c1ccccc1Cl | 2.2 | 5.7 | 0.1 | 1.1
CC(=O)O[C@H]1C(=O)[C@@]2(C)[C@H]([C@H](OC(=O)[14c]3[14cH][14cH][14cH][14cH][14cH]3)[C@]3(O)C[C@H](OC(=O)[C@H](O)[C@@H](NC(=O)c4ccccc4)c4ccccc4)C(C)=C1C3(C)C)[C@]1(OC(C)=O)CO[C@@H]1C[C@@H]2O | . | -30.9 | -0.1 | 2.3
O=c1c2nnn(Cc3ccc(F)cc3)c2ncn1C/C=C/c1ccccc1 | 1.3 | 15.3 | 0.8 | 0.2
CCc1c(C#N)c(N)nc(SCC#N)c1C#N | -36.9 | -5.5 | 2.3* | -0.1
COc1ccc(-c2cnc(NCCCn3ccnc3)nc2)cc1 | 0.3 | 22.3 | 0.0 | 1.9
C=CCc1cccc(/C=N/NC(=O)CCCO)c1O | 5.7 | 29.5 | -0.1 | -0.1
O=C(CN1CCCC(c2ncncc2-c2ccncc2)C1)N1CCc2ccccc21 (stereo not given) | -1.9 | 17.9 | 0.0 | 0.1
CCOC(=O)c1ccc2c(c1)C1C=CCC1C(C(=O)O)N2 (stereo not given) | 4.0 | 76.3* | -0.4 | 1.2
CN1CCN(Cc2cc(Cl)c3cccnc3c2O)CC1 | 53.6* | 78.7* | -1.2 | 0.2
COc1ccc(CCNc2ncnc3scc(-c4ccccc4)c23)cc1OC | 50.4* | -8.9 | -0.1 | 2.7
CCC(CO)Nc1ccc2ncc(-c3cccc(CO)c3)n2n1 (stereo not given) | 48.0* | -13.9 | -0.1 | -0.3
CN(C)c1ccc(C2NC(=O)c3ccccc3N2)cc1 (stereo not given) | 56.4* | 1.5 | 0.1 | -3.7
Clc1cccc(Nc2nc3nonc3nc2N2CCCCC2)c1 | 42.5* | 5.5 | -0.1 | -0.4
Cn1nc(-c2ccc(Cl)cc2)cc1NC(=O)CCl | 46.1* | -1.3 | -0.1 | -1.5
Cc1ccnc(NC(c2cccnc2)c2ccc3ccc(C)nc3c2O)c1 (stereo not given) | 15.4 | -5.0 | -0.2 | 2.5
CCC(=O)NNC(=O)C(C)Oc1ccc(Cl)cc1Cl (stereo not given) | -9.4 | 10.7 | 0.2 | 0.8
SMILES | TEAD-YAP block | MITF inh | FBW7 activator | GPR151 activ
C/C(=N/NC(=O)c1ccc(O)c(O)c1)c1ccc(C)cc1 | -9.3 | 6.8 | 0.1 | -0.7
Cc1cc(OCCN(C)C)ccc1[N+](=O)[O-] | -3.6 | 39.8 | -0.1 | -1.3
CC(C)(C)c1ccc(C2NC(=O)c3ccccc3N2)cc1 (stereo not given) | 47.8* | 7.9 | 0.0 | 0.2
CC(C)n1c(-c2cccs2)nc2c(NCc3cccc(C(F)(F)F)c3)ncnc21 | 0.7 | -12.8 | 0.0 | 3.1
COCCCNC(=O)/C(C#N)=C/c1cn(Cc2cccc(F)c2)c2ccccc12 | 34.6* | 13.2 | -0.3 | 0.0
CC(C)c1ccc(C(=O)Nc2ccccc2C(N)=O)cc1 | 32.6* | 9.1 | 0.4 | 0.7

From PubChem BioAssay
